High-throughput results from PubChem.
PLK1 PBD block: blocks phosphopeptide binding to human PLK1 polo-box domain; hit rate 2.8% among 360,000; Potency, µM, hits mostly inhibitors; P53350; AID 720504; Plk1 PBD binding of FITC phosphopeptide, fluorescence polarization; further: series mostly up to about 57 µM; nearly all actives have a fitted effect of over 65% in size
Sfp PPTase inh: blocks B. subtilis Sfp PPTase activity. Potency, µM, hits mostly inhibitors. AID 1490. Biochemical Sfp PPTase activity, qHTS. Q9F4F7. hit rate 3.5% among 310,000;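 further: the enzyme is Sfp with the accession as filed and its product quenches rhodamine fluorescence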
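Compounds were incubated with enzyme (final 15 nM) for 15 min at room temperature before substrate addition started the reaction. Fluorescence at 525 nm excitation, 598 nm emission was recorded immediately and after 30 minutes.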
mIDH1 inhibitor: blocks human mutant IDH1 R132H enzyme. AID 602179. Potency, µM (top dose mostly 76.6 µM), usual class: inhibitors. hit rate 0.093% among 390,000. IDH1-R132H enzyme, NADPH consumption, diaphorase/resazurin fluorescence. O75874; further: nearly all actives have a fitted effect of over 65% in size
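IDH1-R132H (0.5 ug/mL dispensed) in pH 7.5 Tris buffer was preincubated 30 min with compound, then given a substrate mix of 0.016 mM NADPH and 2 mM alpha-KG for 80 min at room temperature; remaining NADPH was read by diaphorase/resazurin fluorescence.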
TrxR1 substrate: substrates of rat thioredoxin reductase 1; O89049; purified TrxR1 substrate turnover, NADPH consumption readout; Potency, µM (highest dose often 114 µM); hit rate 0.01% among 390,000; further: nearly all actives have a fitted effect of over 50% in size
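Rat TrxR1, dispensed at 90 nM, was prereduced with 400 uM NADPH (final) for 5 min at ~22 deg C, then incubated with compound 15 min before 400 uM selenite. A first-read NADPH fluorescence drop versus no-compound background flagged substrates.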
rTrxR1 inhibitor: rat TrxR1 inhibition; AID 588453; O89049; Potency, µM (series often up to 114 µM), most hits filed as inhibitors; hit rate 1% among 390,000; recombinant rTrxR1, NADPH fluorescence consumption, selenite substrate; further: nearly all actives have a fitted effect of over 65% in size
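Rat TrxR1 (90 nM in the dispensed reagent) was pre-reduced with 400 uM NADPH for 5 min at room temperature, then incubated with compound for 15 min. After 400 uM selenite was added, NADPH fluorescence (Ex 340/Em 450 nm) was followed for 8 min.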
VDR inhibitor: blocks the human vitamin D receptor; P11473; VDR-SRC2-3 peptide fluorescence polarization, 2 h; Potency, µM, usual class: inhibitors; hit rate 0.93% among 400,000
Target sequence (P11473 whole entry, looked up): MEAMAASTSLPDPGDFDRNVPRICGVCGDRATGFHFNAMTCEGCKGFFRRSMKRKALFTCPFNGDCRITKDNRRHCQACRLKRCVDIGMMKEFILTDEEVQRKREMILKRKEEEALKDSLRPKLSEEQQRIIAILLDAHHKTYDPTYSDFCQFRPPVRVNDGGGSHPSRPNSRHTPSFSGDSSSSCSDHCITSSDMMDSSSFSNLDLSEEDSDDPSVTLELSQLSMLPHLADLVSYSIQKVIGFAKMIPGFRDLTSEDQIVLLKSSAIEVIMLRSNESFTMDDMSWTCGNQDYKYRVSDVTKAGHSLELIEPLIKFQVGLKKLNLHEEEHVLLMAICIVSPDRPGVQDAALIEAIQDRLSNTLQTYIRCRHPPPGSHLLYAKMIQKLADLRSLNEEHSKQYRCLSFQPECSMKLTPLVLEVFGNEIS
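Fluorescence polarization assay of small-molecule disruption of VDR binding to coregulator peptide SRC2-3. Compounds and controls pin-transferred, then read after 2 h incubation at ambient room temperature.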
Each line names hits and unclear results; the compound was inactive in the other large screens. An excerpt weighted towards active compounds, which were near 5.2% of everything screened. The call rests on the fitted dose curve; in most records, active means well fitted curve in the direction sought with a large enough effect; inconclusive means small, poorly fitted or top-dose-only effect, or another doubt; inactive means no such curve, though single readings can be large; an effect the other way counts as inactive or inconclusive.

Cc1ccc(S(=O)(=O)CCC(=O)N2CCN(c3ccc([N+](=O)[O-])cc3)CC2)cc1	rTrxR1 inhibitor 28µM, VDR inhibitor 25µM
COc1ccc(/C=C2\SC(=S)N(CC(=O)OCC(=O)Nc3cc(Cl)cc(Cl)c3)C2=O)cc1	PLK1 PBD block inconclusive, Sfp PPTase inh 20µM
COc1ccc(C(=O)COC(=O)CCN=C2NS(=O)(=O)c3ccccc32)c(OC)c1	none (no result: Sfp PPTase inh)
O=C1N=c2ccc(Br)cc2=C1c1sc(=S)n(NS(=O)(=O)c2ccccc2)c1O	PLK1 PBD block 24µM, Sfp PPTase inh inconclusive, rTrxR1 inhibitor inconclusive, VDR inhibitor inconclusive
O=S1(=O)c2ccccc2N=NN1Cc1ccc(Cl)cc1	PLK1 PBD block inconclusive, Sfp PPTase inh 50µM, rTrxR1 inhibitor inconclusive
O=C(Nc1ccc(F)c([N+](=O)[O-])c1)C(=O)c1c(O)[nH]c2ccccc12	Sfp PPTase inh 20µM
FC(F)(F)c1cnc(N2CCCN(C(=S)Nc3ccccc3)CC2)c(Cl)c1	none
Cc1ccc(-n2[nH]c(C)c(C=Nc3ccc(S(=O)(=O)Nc4nc(C)cc(C)n4)cc3)c2=O)c(C)c1	none
COc1cc2c(-c3ccc4[nH]ccc4c3)c(-c3ccc(C#N)cc3)oc(=O)c2cc1OC	none (no result: Sfp PPTase inh)
CCCCNC(=O)C(CC)n1c(SCc2cccc(F)c2)nc2ccncc21 (stereo not drawn)	none (no result: PLK1 PBD block, Sfp PPTase inh, mIDH1 inhibitor)
Cn1c(N)c(C(=O)Nc2ccc3ccccc3c2)sc1=S	PLK1 PBD block inconclusive, Sfp PPTase inh 14.1µM
COC(=O)c1ccc2c(=O)n(CCc3ccc(S(N)(=O)=O)cc3)c(SCC(=O)C(C)(C)C)nc2c1	none (no result: PLK1 PBD block, Sfp PPTase inh)
O=C(N/N=C/c1cn(Cc2cccc(F)c2)c2ccccc12)c1cc(O)cc(O)c1	PLK1 PBD block 19µM
O=[N+]([O-])/C(C(Cl)=C(Cl)Cl)=C1\Nc2ccccc2O1	PLK1 PBD block inconclusive, rTrxR1 inhibitor inconclusive
C/C(=C(/CCO)SSC[C@@H]1CCCO1)N(C=O)Cc1cnc(C)nc1N	VDR inhibitor 14.1µM (no result: PLK1 PBD block, mIDH1 inhibitor, TrxR1 substrate, rTrxR1 inhibitor)
CC(=O)c1c(C)[nH]c(C2=NNC(=NC(C)(C)C)SC2)c1C	Sfp PPTase inh 22µM, VDR inhibitor inconclusive
COC(=O)[C@@]1(Cc2ccc(F)cc2)[C@H]2c3cc(C(=O)N(C)C)n(Cc4ccccc4)c3C[C@H]2CN1C(=O)c1ccccc1	none
CCC(=O)NC(c1ccc(Cl)cc1Cl)c1ccc2cccnc2c1O (stereo not drawn)	none
CC(=O)N/C(=C\c1ccc(C)o1)C(=O)NCc1ccccc1	rTrxR1 inhibitor inconclusive
NS(=O)(=O)c1ccc(NC(=S)NCc2ccc3c(c2)OCO3)cc1	PLK1 PBD block 21.2µM, Sfp PPTase inh 20µM
CCCNC(=O)N1C[C@H](O)COC[C@@H]2O[C@@H](CC(=O)NCCCN3CCOCC3)CC[C@H]21	none (no result: Sfp PPTase inh, mIDH1 inhibitor, TrxR1 substrate, rTrxR1 inhibitor, VDR inhibitor)
CCOC(=O)c1nc(Nc2cccc(C)c2)c2ccccc2n1	PLK1 PBD block 21.2µM
CCOc1ncccc1C(=O)Nc1cc(S(=O)(=O)N(CC)CC)ccc1N1CCOCC1	PLK1 PBD block 17µM, VDR inhibitor 79µM (no result: Sfp PPTase inh)
O=C1C(O)=C(O)C(=O)c2ccccc21	mIDH1 inhibitor inconclusive, rTrxR1 inhibitor inconclusive, VDR inhibitor 8.91µM (no result: Sfp PPTase inh)
O=c1[nH]c(/C=C\c2ccc(O)c(O)c2)nc(O)c1[N+](=O)[O-]	Sfp PPTase inh 44.7µM, TrxR1 substrate inconclusive, rTrxR1 inhibitor inconclusive
Cc1ccc2ccccc2c1C(O)c1ncc(-c2ccc(C(F)(F)F)cc2)[nH]1 (stereo not drawn)	none (no result: Sfp PPTase inh, mIDH1 inhibitor, TrxR1 substrate, rTrxR1 inhibitor, VDR inhibitor)
OC(COc1ccc2cc(Br)ccc2c1)CN1CCCC1 (stereo not drawn)	Sfp PPTase inh 79µM
COc1ccc(CNC(=O)/C=C/[C@H]2O[C@@H](n3ccc(=O)[nH]c3=O)[C@H](O)[C@@H]2O)cc1	none (no result: Sfp PPTase inh, mIDH1 inhibitor, TrxR1 substrate, rTrxR1 inhibitor, VDR inhibitor)
COc1cc(/C=C(\C#N)C(=O)Nc2cccc(C(=O)O)c2)ccc1OCc1ccc(F)cc1	PLK1 PBD block inconclusive, VDR inhibitor inconclusive
O=C(NC1CCCCC1)Oc1cccc2ccccc12	PLK1 PBD block 24µM
O=C(O)C1CCN(Cc2ccccn2)CC1	none
CCOc1ccc(NC(=O)CN2C(=O)CC(C)Sc3ccccc32)cc1 (stereo not drawn)	none (no result: PLK1 PBD block, Sfp PPTase inh)
Cc1ccc(/C=C2\SC(=S)N(c3c(C)n(C)n(-c4ccccc4)c3=O)C2=O)cc1	Sfp PPTase inh inconclusive
